Measurements reported in PubChem BioAssay (NCI).
Compounds without any hit were thinned out: in the full panel of roughly 79,000, 15% have a hit. Values without a mark were called inactive. The source made the active and inactive calls. Cut-off read from the data, not from the text of the source: active = growth inhibition above about 70%; inactive = the rest. Where a SMILES comes first, the peptide text is derived from it. Bridges are numbered along the chain shown (N, C = ends). Roman numbers before positions name the chains, in order. [ ]: non-standard residue; d: D form. The star is where a group is joined. Quinoxaline2carbonyl = O=C(c1cnc2ccccc2n1)*; NMeV = CN[CH](C(=O)O)C(C)C; NMeC = CN[CH](CS)C(=O)O

Tests used:
[1] = NCI Yeast Anticancer Drug Screen. Data for the rad50 strain (AID 155);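 note: 0% = growth of vehicle-only cultures of the same strain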; conditions: S. cerevisiae rad50 strain growth inhibition; at 50.0 µM; active compounds read high
Outline: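 Growth of the mutant yeast was measured after compound exposure and referenced to vehicle-treated cultures.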

[2] = NCI Yeast Anticancer Drug Screen. Data for the mec2-1 strain (AID 157); conditions: S. cerevisiae mec2-1 strain, at 50.0 µM, active compounds read high
Outline: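 Compounds were applied to mec2-1 yeast cells. Their growth was then compared with that of vehicle-treated cultures to give growth inhibition.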

[3] = NCI Yeast Anticancer Drug Screen. Data for the sgs1 mgt1 strain (AID 161);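 note: 0% = growth of cultures given vehicle only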; conditions: S. cerevisiae sgs1 mgt1 strain, at 50.0 µM, active compounds read high
Outline: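 This yeast growth screen uses a strain with defined DNA-repair lesions; compound-treated growth is compared with vehicle-treated growth.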

[4] = NCI Yeast Anticancer Drug Screen. Data for the cln2 rad14 strain (AID 165);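 note: 0% = growth equal to vehicle treated cultures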; conditions: S. cerevisiae cln2 rad14 strain, at 50.0 µM, active compounds read high
Outline: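 Strain: cln2 rad14 yeast, altered in cell cycle control and DNA damage repair. Read-out: growth inhibition vs vehicle.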

[5] = NCI Yeast Anticancer Drug Screen. Data for the bub3 strain (AID 167); conditions: S. cerevisiae bub3 mutant strain, at 50.0 µM, active compounds read high
Outline: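 Whole-cell yeast assay. The mutant strain was incubated with compounds, and growth inhibition was determined by comparison with vehicle-treated cells.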

[6] = NCI Yeast Anticancer Drug Screen. Data for the mlh1 rad18 strain (AID 175); conditions: S. cerevisiae mlh1 rad18 strain growth inhibition; at 50.0 µM; active compounds read high
Outline: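 A repair-deficient yeast strain is exposed to test compound, and growth is scored relative to vehicle-treated controls.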

| Compound | growth inhibition [1] | growth inhibition [2] | growth inhibition [3] | growth inhibition [4] | growth inhibition [5] | growth inhibition [6] |
| --- | --- | --- | --- | --- | --- | --- |
| CC(C)(C)N1COC2CCCCC21 (stereo unspecified) | 17.4% | -3.2% | 4.65% | -4.25% | 16.4% | 14.6% |
| ClCc1nc(-c2ccco2)no1 | 6.1% | 51.2% | 20.6% | -42.5% | 4.55% | 29.9% |
| CC(C)=C=CP(=O)(O)c1ccccc1 | -25.1% | -24.1% | -15.7% | 31.9% | -14.3% | 4.45% |
| O=S(=O)(F)c1cc(Cl)c(O)c(S(=O)(=O)F)c1 | 10.1% | 6.25% | 5.8% | 3.65% | -2.75% | 10.1% |
| COc1ccc2c(c[n+](C)c3c4cc5c(cc4ccc23)OCO5)c1OC | 0.2% | -6.25% | 5.6% | 14% | -6.5% | 0.6% |
| CCC[CH2][Sn]([CH2]CCC)([CH2]CCC)[CH2]CCNCCCN(C)C | 99.3% (active) | 99.7% (active) | 99.5% (active) | 99% (active) | 98.8% (active) | 99.2% (active) |
| CN1C2CCC1CC1(C2)SCCS1 | 2.5% | 3.85% | 3.1% | 6.2% | 6.85% | 4.45% |
| COc1ccc(CCN2CCOCC2)cc1 | 31.9% | 2.15% | 47.8% | 9.25% | 34% | 34.2% |
| COc1ccccc1CCN | -23.6% | -5.9% | -14.1% | -14.3% | -21.2% | -29.3% |
| COc1ccc2c(c1)C1(C)CCN(C)CC(C1)C2O (stereo unspecified) | 47.2% | 13.6% | 15.6% | 22.9% | -1% | 23.2% |
| NCC(Cc1ccccc1)P(=O)(O)O (stereo unspecified) | -23.8% | -28.6% | -26.4% | -42.3% | -28.1% | -22.8% |
| O=C(O)C(O)CO.[Pb] (stereo unspecified) | -1.95% | 0.35% | -2.5% | 12.4% | -15.7% | 9.85% |
| CC1NC(=O)C(NC(=O)c2cnc3ccccc3n2)COC(=O)C(C(C)C)N(C)C(=O)C2CSSCC(C(=O)N(C)C(C(C)C)C(=O)OCC(NC(=O)c3cnc4ccccc4n3)C(=O)NC(C)C(=O)N2C)N(C)C1=O (stereo unspecified) (I: Quinoxaline2carbonyl-SA[NMeC][NMeV] / II: Quinoxaline2carbonyl-SA[NMeC][NMeV]; ester I:1-II:C, I:C-II:1; disulfide I:3-II:3; configuration not given here) | 87.3% (active) | 90.5% (active) | 90% (active) | 86.7% (active) | 88.2% (active) | 89.7% (active) |
| [C-]#[O+].[C-]#[O+].[C-]#[O+].[C-]#[O+].[Mo].c1ccc([As](CC[As](c2ccccc2)c2ccccc2)c2ccccc2)cc1 | 3.4% | -0.4% | -5.8% | -5.7% | 1.15% | 6.6% |
| O=C(NCCc1ccccn1)c1ccc2cc(C(=O)N3CC(CCl)c4ccc([N+](=O)[O-])cc43)[nH]c2c1 (stereo unspecified) | 8.65% | -2% | 3.95% | 12.4% | 2.95% | -76.3% |
| S=C(N=Nc1ccccc1)NNc1ccccc1.[Cu+2] | -17.4% | -28.8% | -30% | 1.8% | 5.75% | -15.2% |
| Cc1nc2ccc(Br)cc2c(=O)n1-c1nnc(C(C)(C)C)s1 | -10.9% | -40.4% | -23.2% | -5.75% | -20.6% | -12.2% |
| O=P1(c2ccccc2)CCCCN1 (stereo unspecified) | 12.2% | -16.1% | -5.1% | -20.9% | 3.55% | 1.8% |

| Compound | growth inhibition [1] | growth inhibition [2] | growth inhibition [3] | growth inhibition [4] | growth inhibition [5] | growth inhibition [6] |
| --- | --- | --- | --- | --- | --- | --- |
| CC#CC(O)(C(=O)OC)c1ccccc1 (stereo unspecified) | -7.35% | 12.6% | -20.8% | -23.6% | -5.1% | -1.9% |
| CCN1C(=O)CC(=O)N(CC)C1=S | 24.4% | -12.4% | -8.55% | 12.2% | 8.45% | 21.2% |
| CCC1C(=O)NC(=O)N(c2ccccc2)C1=O (stereo unspecified) | 13.7% | -8.3% | -3.25% | -39.4% | 3.1% | -6% |
| O=C(Nc1cc(S(=O)(=O)O)cc2cc(S(=O)(=O)O)c(N=Nc3ccc([As](=O)(O)O)cc3)c(O)c12)c1ccc([N+](=O)[O-])cc1 | 12.7% | 1.7% | -7.45% | -9.1% | -3.4% | 6.55% |
| CCP(=S)(CC)P(=S)(CC)CC | -1.35% | -21.4% | -14.6% | -9.2% | -11.8% | 7.45% |
| ClCCCN1CCN(c2ccccc2Cl)CC1 | 9.35% | -16.7% | 7.45% | 7.45% | 1.15% | -7.8% |
| COc1ccc2c3c1OC1C(O)C=CC4C(C2)N(N=O)CCC341 (stereo unspecified) | -3.2% | 9.6% | -4.2% | 11.5% | 5.25% | 21.7% |
| N#CC(C#N)C1CN2CCC1CC2 (stereo unspecified) | 1.95% | 13.3% | 15.6% | 24.5% | 4.9% | -26.6% |
| Cc1nc2ccccc2c(=O)n1-c1ccccc1Cl | 7.15% | -4.65% | -6.75% | 12.9% | 15.9% | 9.8% |
| O=P(OCCCl)(OCCCl)OCCCl | -12.1% | -19.4% | -19.2% | -54.6% | 0.15% | -5% |
| NC(c1ccccc1)C(O)c1ccc(O)cc1 (stereo unspecified) | 19.4% | 12.3% | 10.1% | -10.6% | 1.05% | -8.35% |
| CCC1CCC2CCCC(C)N12 (stereo unspecified) | 9.05% | 4.25% | -3.2% | 1.5% | 8.2% | 7.75% |
| O=C(O)c1ccc([N+](=O)[O-])c([N+](=O)[O-])c1 | 22.2% | 4.95% | 32.9% | 7.05% | 10% | 24.6% |
| CN1C2CCC1CC(O)(c1ccc(Cl)cc1)C2 (stereo unspecified) | 26.1% | 16.4% | 16.6% | 16.1% | 30.4% | 28.1% |
| C[C@]12CC[C@H](O[C@@H]3O[C@H](CO[C@@H]4O[C@H](CO)[C@@H](O)[C@H](O)[C@H]4O)[C@@H](O)[C@H](O)[C@H]3O)C[C@@H]1CC[C@@H]1[C@@H]2CC[C@]2(C)[C@@H](C3=CC(=O)OC3)CC[C@]12O | -7.75% | -13.6% | -1.85% | -0.85% | -1.95% | 8.85% |
| CC1(C)COP(=S)(SCCC#N)OC1 | -38.8% | -7.1% | 0.95% | -29.4% | 12.8% | -0.55% |
| N/C(=N\NS(=O)(=O)c1ccccc1)N[N+](=O)[O-] | -3.1% | 21.7% | 7.05% | -8.55% | 24.2% | 7.25% |
| CCCCCCNP(=O)(OCC)OCC | -6% | -36.9% | 5.3% | 6.8% | -41.8% | 12.3% |
